Records with an inconclusive call do not appear. A call without a number means that no potency is given here. Activity calls are given as the source filed them. Calls come from the whole dose curve; as a rule, active = well fitted cell-killing curve with a large enough effect in the repeat runs; inconclusive = weak or mixed curves, or effect the other way; inactive = flat fitted curve, though single readings scatter.

This experiment is described as follows: qHTS assay to identify small molecule antagonists of the retinoid acid receptor (RAR) signaling pathway - cell viability counter screen (AID 1159551). Note: nearly all actives have a fitted effect of over 35% in size. To be noted: C3RL4 cells viability, ATP luminescence (CellTiter-Glo), 6 h; series mostly up to 92.4 µM; activity change, negative = cytotoxicity: at the top concentration. An excerpt: U.S. Tox21 Program National Center for Advancing Translational Sciences [NCATS] NIH Chemical Genomics Center [NCGC] U.S. Environmental Protection Agency [EPA] National Institutes of Environmental Health Sciences [NIEHS] National Toxicology Program [NTP] U.S. Food and Drug Administration [FDA] Tox21 Assay Overview: All-trans Retinoic acid (atRA) is the potent natural metabolite of retinol and plays an important role in normal embryonic development and maintenance of cellular phenotype in adult animals. atRA is the activating ligand for the retinoic acid receptors (RARs) which form heterodimers with retinoid X receptors (RXRs) on the retinoic acid response element (RARE). Through activation of the RAR/RXRs nuclear receptors, atRA regulates the transcription of a large number of protein-coding genes and regulatory RNAs. Intracellular levels of atRA are controlled by the retinol signaling pathway (RSP) that regulates the biosynthesis and catabolism of atRA to maintain physiological levels. Chemicals that interfere with the RSP can cause abnormal intracellular levels of atRA and therefore are potential developmental toxicants. To assess compounds for the potential adverse effect on embryonic development through interfering with retinol signaling, a cell-based RARE luciferase reporter gene assay was used. C3RL4 cell line (OARSA/CFSAN/FDA, Laurel, MD) was used to screen Tox21 10K compound library for identifying inhibitors of the RSP. Also cytotoxicity was assessed by determining the viability of cells based on the quantitation of ATP.
Tox21 Assay Protocol Summary: C3RL4 cells were seeded at 1,000/well in 4 uL of assay medium into white solid 1,536-well tissue culture plates (Greiner Bio-One North America Inc. Monroe, NC) using a Multidrop Combi (Thermo Scientific, Waltham, MA) dispenser. After incubation at 37 C and 5% CO2 for an overnight, 23 nL of compounds dissolved in DMSO, positive control or DMSO only were transferred by a Pintool station (Kalypsys, San Diego, CA). One ul of 1 uM (final concentration) of Retinol was added right after the compound addition by using a Flying Reagent Dispenser (FRD) (Aurora Discovery, San Diego, CA). After 6 hr incubation at 37 C and 5% CO2, 5 uL of CellTiter-Glo reagent (Promega Corporation, Madison, WI) was added to each assay plate using an FRD. Luminescence was quantified on a ViewLux plate reader (PerkinElmer, Waltham, MA) after 30 min incubation at room temperature.
On the technique in general: In qHTS, concentration-response curves come from the screen itself.
In the case of `IC(I)I`, the Potency result is “inactive”.
With `CCCN1C=CN(C)C1`, the Potency result is “inactive”.
Consider `C=CC(C)(O)CCC=C(C)C` (stereo not given), for which the Potency entry was “inactive”.
With `CC(=O)[C@@]1(O)CC[C@H]2[C@@H]3C[C@H](C)C4=CC(=O)C=C[C@]4(C)[C@@]3(F)[C@@H](O)C[C@@]21C`, the Potency result is “inactive”.
The same measure, in the same setting: then `c1ccc2ncccc2c1`, with “inactive”; and `CCCOCCO`, with “inactive”; and `CCCCCCCCCCCCO`, with “inactive”.
With `OC[C@@H](O)[C@@H](O[C@@H]1O[C@H](CO)[C@H](O)[C@H](O)[C@H]1O)[C@H](O)[C@@H](O)CO`, the Potency entry was “inactive”.
On the same count and under the same terms, in the case of `CC(=O)Oc1ccc(C(c2ccc(OC(C)=O)cc2)c2ccccn2)cc1` it was “inactive”; in that of `COC(=O)CC(=O)OC`, “inactive”.
On the same count and under the same terms, in the case of `NCCN` it was “inactive”.
As for `O=C(CCCN1CCC(O)(c2ccc(Cl)cc2)CC1)c1ccc(F)cc1`, the “activity change, negative = cytotoxicity” value was -1.4% [at 42.5 µM] (inactive).
In the case of `COc1cc([C@H]2Oc3cc([C@H]4Oc5cc(O)cc(O)c5C(=O)[C@@H]4O)ccc3O[C@@H]2CO)ccc1O`, the Potency entry was “inactive”.
Same read-out and setting: then `CCC(=O)O[C@H]1[C@H](O[C@@H]2[C@@H](C)[C@H](O[C@H]3C[C@@](C)(OC)[C@@H](O)[C@H](C)O3)[C@@H](C)C(=O)O[C@H](CC)[C@@](C)(O)[C@H](O)[C@@H](C)C(=O)[C@H](C)C[C@@]2(C)O)O[C@H](C)C[C@@H]1N(C)C`, with “inactive”; and `Oc1ccc(C(c2ccc(O)cc2)C(Cl)(Cl)Cl)cc1`, with “inactive”.
The same measure, in the same setting: then `COCCOCCOCCO`, with “inactive”.
The same measure, in the same setting: then `O=C1CCc2ccccc2O1`, with “inactive”; and `CC/C(=C(/CC)c1ccc(O)cc1)c1ccc(O)cc1`, with “inactive”.
With `Cc1ccc2c(c1)C(=O)OC2=O`, the Potency result was “inactive”.
Still for that read-out and setting: then `Nc1cc([N+](=O)[O-])ccc1C(=O)O`, with “inactive”; and `COc1ccc(C(=O)c2ccccc2O)c(O)c1`, with “inactive”.
Consider `C=CCNCC=C`, for which the Potency entry is “inactive”.
The same measure, in the same setting: then `Cc1ccc(C)c(O)c1`, with “inactive”; and `CC1=CC(C)(C)Nc2ccccc21`, with “inactive”; and `NCCOCCO`, with “inactive”.
Regarding `CC(C)(C)c1cccc(C(C)(C)C)c1O`, the “activity change, negative = cytotoxicity” value is 2.36% (inactive).
As for `COC(=O)c1ccc(C)cc1`, the Potency entry is “inactive”.
As to `CC1(C)OC(=O)NC1=O`, the Potency entry is “inactive”.
For `CC(=O)O[C@]1(C(C)=O)CC[C@H]2[C@@H]3C=C(Cl)C4=CC(=O)CC[C@]4(C)[C@H]3CC[C@@]21C`, the Potency entry was “inactive”.
Consider `COc1ccc(-c2coc3cc(O)cc(O)c3c2=O)cc1`, for which the Potency entry was “inactive”.
Same read-out and setting: then `CCO[Si](CCCNC(N)=O)(OCC)OCC`, with “inactive”; and `OCCNCCO`, with “inactive”; and `CC(C)=CCO`, with “inactive”.
On to `CN1CCOCC1`, for which the Potency entry was “inactive”.
Take `CCCCCCOCCOCCO`: the Potency entry is “inactive”.
`O=C(O)CCCCCCCCCCCC(=O)O`: the “activity change, negative = cytotoxicity” value was 7.24% (inactive).
Consider `O=S1(=O)CCCO1`, for which the Potency entry was “inactive”.
On to `C[C@]12CC[C@@H]3c4ccc(O)cc4CC[C@H]3[C@@H]1CC[C@@H]2O`, for which the Potency entry is “inactive”.
The same measure, in the same setting: in the case of `CCCCCCCCCCC(CO)CCCCCCCC` (stereo not given) it was “inactive”; in that of `CCCCCCCCCCCCCO`, “inactive”.
